Test results reported in PubChem BioAssay (NCATS).
Results filed as inconclusive are left out. The source made the active and inactive calls. Unless noted, calls come from the whole dose curve; as a rule, active = well fitted curve in the direction sought with a large enough effect; inconclusive = small, poorly fitted or top-dose-only effect, or another doubt; inactive = no such curve, though single readings can be large; an effect the other way counts as inactive or inconclusive.

Legend:
[1] = biological target: Lysosomal acid glucosylceramidase (Homo sapiens) (UniProt P04062); experiment: Glucocerebrosidase-p2 (AID 348; in the data active = potency below about 10 µM; note: potency is the fitted concentration of half-maximal effect); settings: purified GBA, blue fluorogenic substrate, 40 min
Outline: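 Compounds titrated from 0.6 nM upwards against 0.2 nM enzyme in pH 5.9 citric acid/KH2PO4, taurocholate, tween-20; blue fluorogenic substrate 80 uM, 40 min room temperature, stopped and read Ex 365/Em 440 for AC50.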

[2] = Stat Signaling Pathway (AID 446; active = well fitted curve in either direction with a large enough effect, not every such curve was filed as active;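 note: ME-180 cervical cancer cells given 40 pM IL-6 alongside compound; SIE-controlled beta-lactamase reporter measured as 460/530 nm FRET emission ratio; % is set by controls: 0 for no effect and ±100 for the full control effect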); settings: ME-180 SIE beta-lactamase reporter, IL-6 stimulated, 5 h; at 7.69 µM (top of the series) unless noted
Outline: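 ME-180 cells carrying a SIE-driven beta-lactamase reporter are stimulated with 40 pM IL-6 for 5 h at 37C in the presence of compound. The 460/530 nm FRET substrate ratio is read after 2.5 h at RT. Data are normalised to 300 pM IL-6 and to 125 nM JAK inhibitor controls.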

[3] = biological target: Glucocorticoid receptor (Homo sapiens) (UniProt P04150); experiment: GR-GFP Redistribution (AID 450;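 active = compounds whose dose series gives a full or clear partial fitted curve of increased nuclear translocation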; note: potency is the fitted concentration of half-maximal effect); settings: U2OS GR-GFP nuclear translocation, laser cytometry, 2 h
[4] = biological target: Glucocorticoid receptor (Homo sapiens) (UniProt P04150); experiment: GR-EFC Redistribution (AID 451; calls by dose curve; note: potency is the fitted concentration of half-maximal effect); settings: CHO-K1 GR-EFC translocation, beta-gal luminescence, 2 h
Outline: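 CHO-K1 cells expressing nuclear EA and GR-ED fragments of b-gal; compounds titrated up to 46 uM final, 2 h at 37 C. GR nuclear translocation read as complemented b-gal luminescence after 1 h RT detection.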

[5] = biological target: Mitogen-activated protein kinase 10 (Mus musculus) (UniProt Q61831); experiment: JNK3 AlphaScreen Assay (AID 530; active = well fitted curve in either direction with a large enough effect, not every such curve was filed as active;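 note: kinase came from lysate of stimulated human HepG2 cells; signal reports phosphorylation of biotinylated GST-cJun 1-79 at Ser73 with 10 µM ATP; % is set by controls: 0 for no effect and ±100 for the full control effect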); settings: JNK3 lysate, c-Jun phosphorylation; series mostly up to 11.4 µM
Outline: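 Pre-activated (IL-1β/TNFα) JNK3 in HepG2 lysates phosphorylates biotin-GST-cJun(1-79), 10 uM ATP; anti-phospho-cJun(Ser73) AlphaScreen read at room temperature, pH 7.6 Tris buffer. Compounds pre-incubated 15 min as titrations.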

[6] = biological target: 3',5'-cyclic-AMP phosphodiesterase 4B (Homo sapiens) (UniProt Q07343); experiment: qHTS Assay for Inhibitors of PDE-IV (AID 607; active = well fitted activation curve with a large enough effect in the main read-out, with a control signal flat, not every such curve was filed as active; note: % of control where 0% means no effect); settings: HEK293 ACTOne CNG channel cells, membrane potential fluorescence; series mostly up to 22.9 µM
Outline: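 HEK293 ACTOne cells with CNG channel (1000/well), endogenous PDE4; membrane potential dye, compounds up to 22.9 uM final. Fluorescence Ex 535/Em 590; RO 20-1724 (100 uM final) as reference.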

[7] = biological target: ATP-dependent 6-phosphofructokinase (Trypanosoma brucei brucei) (UniProt O15648); experiment: qHTS Assay to Find Inhibitors of T. brucei phosphofructokinase: hit validation (AID 492961); note: % is set by controls: 0 for no effect and ±100 for the full control effect; settings: T. brucei PFK, ADP-Glo luminescence; series mostly up to 51.4 µM
Outline: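 Luminescence from ADP-Glo reports ADP generated as T. brucei PFK (1.25 nM) phosphorylates 0.5 mM fructose-6-phosphate using 0.1 mM ATP. Reactions ran 45 min at room temperature, pH 8.0.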

[8] = biological target: Luciferin 4-monooxygenase (Photinus pyralis) (UniProt P08659); experiment: Biochemical firefly luciferase enzyme assay for NPC (AID 624030);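 note: purified P. pyralis luciferase at 10 nM with luciferin and ATP substrate; 0% = DMSO and -100% = full luciferase inhibition by PTC124 control; nearly all actives have a fitted effect of over 70% in size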; settings: purified P. pyralis luciferase, luminescence, 5 min; series mostly up to 58.6 µM
Outline: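 Purified P. pyralis luciferase at 10 nM in 50 mM Tris Acetate (final), luminescence read within 5 minutes of enzyme addition to compounds. Activity normalised to PTC124 versus DMSO; concentration-response curves classed by r2, magnitude and activity.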

[9] = S16 Schwann cell PMP22 intronic element firefly luciferase assay (AID 624032); settings: S16 rat Schwann cells, PMP22 element FLuc, 24 h; series mostly up to 57.5 µM;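 note: plate controls were DMSO for no effect and PTC124 positive control mean for full effect; nearly all actives have a fitted effect of over 30% in size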
Outline: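 Rat S16 Schwann cells stably carrying firefly luciferase driven by a PMP22 intronic element, in 10% FBS, treated 24 h at 37 C. ONE-Glo luminescence normalized to PTC124 control and DMSO (0%); curves classed by r2, magnitude and activity.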

[10] = S16 Schwann cell PMP22 intronic element beta-lactamase assay (AID 624044; calls by dose curve;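 note: 0% = DMSO and -100% = potassium clavulanate positive control; nearly all actives have a fitted effect of over 15% in size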); settings: S16 rat Schwann cells, PMP22 element beta-lactamase FRET, 24 h; series mostly up to 38.3 µM
Outline: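 Rat S16 Schwann cells with beta-Lac driven by a PMP22 intronic element, compound-treated 24 h at 37 °C. LiveBLAzer FRET B/G read: 460 nm normalized to potassium clavulanate vs DMSO; 535 nm FRET as viability; concentration-effect curves classified.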

[11] = qHTS profiling for inhibitors of Plasmodium falciparum proliferation (AID 504749); note: nearly all actives have a fitted effect of over 60% in size; note: potency is the fitted concentration of half-maximal effect;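 for activity, negative = inhibition: 0% = DMSO vehicle and full inhibition = artemisinin control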; settings: P. falciparum in erythrocytes, SYBR Green DNA, 72 h, at 28.7 µM (top of the series)
Outline: (§1)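 P. falciparum-infected erythrocytes (0.3% parasitemia, 2.5% hematocrit) incubated with compound 72 h at 37 C, 5% CO2. Parasite DNA detected by SYBR Green after lysis, overnight at room temperature; normalised to 0.29 uM artemisinin and DMSO.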

7G8 = experiment: as above; settings: P. falciparum in erythrocytes, SYBR Green DNA, 72 h; series mostly up to 28.7 µM
Outline: as §1

ATS189 = experiment: as above; settings: P. falciparum in erythrocytes, SYBR Green DNA, 72 h; series mostly up to 28.7 µM
Outline: as §1

CP185 = experiment: as above; settings: P. falciparum in erythrocytes, SYBR Green DNA, 72 h; series mostly up to 28.7 µM
Outline: as §1

CP192 = experiment: as above; settings: P. falciparum in erythrocytes, SYBR Green DNA, 72 h; series mostly up to 28.7 µM
Outline: as §1

CP201 = experiment: as above; settings: P. falciparum in erythrocytes, SYBR Green DNA, 72 h; series mostly up to 28.7 µM
Outline: as §1

CP238 = experiment: as above; settings: P. falciparum in erythrocytes, SYBR Green DNA, 72 h; series mostly up to 28.7 µM
Outline: as §1

CP247 = experiment: as above; settings: P. falciparum in erythrocytes, SYBR Green DNA, 72 h; series mostly up to 28.7 µM
Outline: as §1

CP252 = experiment: as above; settings: P. falciparum in erythrocytes, SYBR Green DNA, 72 h; series mostly up to 28.7 µM
Outline: as §1

CP262 = experiment: as above; settings: P. falciparum in erythrocytes, SYBR Green DNA, 72 h; series mostly up to 28.7 µM
Outline: as §1

CP265 = experiment: as above; settings: P. falciparum in erythrocytes, SYBR Green DNA, 72 h; series mostly up to 28.7 µM
Outline: as §1

CP266 = experiment: as above; settings: P. falciparum in erythrocytes, SYBR Green DNA, 72 h; series mostly up to 28.7 µM
Outline: as §1

CP315 = experiment: as above; settings: P. falciparum in erythrocytes, SYBR Green DNA, 72 h; series mostly up to 28.7 µM
Outline: as §1

CP325 = experiment: as above; settings: P. falciparum in erythrocytes, SYBR Green DNA, 72 h; series mostly up to 28.7 µM
Outline: as §1

CP329 = experiment: as above; settings: P. falciparum in erythrocytes, SYBR Green DNA, 72 h; series mostly up to 28.7 µM
Outline: as §1

DFO2036 = experiment: as above; settings: P. falciparum in erythrocytes, SYBR Green DNA, 72 h; series mostly up to 28.7 µM
Outline: as §1

DIV14 = experiment: as above; settings: P. falciparum in erythrocytes, SYBR Green DNA, 72 h; series mostly up to 28.7 µM
Outline: as §1

DIV17 = experiment: as above; settings: P. falciparum in erythrocytes, SYBR Green DNA, 72 h; series mostly up to 28.7 µM
Outline: as §1

GB4 = experiment: as above; settings: P. falciparum in erythrocytes, SYBR Green DNA, 72 h; series mostly up to 28.7 µM
Outline: as §1

HB3 = experiment: as above; settings: P. falciparum in erythrocytes, SYBR Green DNA, 72 h; series mostly up to 28.7 µM
Outline: as §1

ICS = experiment: as above; settings: P. falciparum in erythrocytes, SYBR Green DNA, 72 h; series mostly up to 28.7 µM
Outline: as §1

N140 = experiment: as above; settings: P. falciparum in erythrocytes, SYBR Green DNA, 72 h; series mostly up to 28.7 µM
Outline: as §1

P93_24 = experiment: as above; settings: P. falciparum in erythrocytes, SYBR Green DNA, 72 h; series mostly up to 28.7 µM
Outline: as §1

PAD = experiment: as above; settings: P. falciparum in erythrocytes, SYBR Green DNA, 72 h; series mostly up to 28.7 µM
Outline: as §1

PC15 = experiment: as above; settings: P. falciparum in erythrocytes, SYBR Green DNA, 72 h; series mostly up to 28.7 µM
Outline: as §1

SC27B = experiment: as above; settings: P. falciparum in erythrocytes, SYBR Green DNA, 72 h; series mostly up to 28.7 µM
Outline: as §1

W2 = experiment: as above; settings: P. falciparum in erythrocytes, SYBR Green DNA, 72 h; series mostly up to 28.7 µM
Outline: as §1

[12] = biological target: Cytochrome P450 1A2 (Homo sapiens) (UniProt P05177); experiment: p450-cyp1a2 (AID 410; calls by dose curve; note: potency is the fitted concentration of half-maximal effect); settings: recombinant CYP1A2, luciferin-ME demethylation, luminescence; series mostly up to 11.4 µM
Outline: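 20nM CYP1A2 with 100uM Luciferin-ME (at Km) in 100mM KPO4; compound preincubated 10 min, NADPH regeneration added, 60 min at room temperature. Luciferin quantified by luminescence after detection reagent; normalized to 57 uM furafylline.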

[13] = biological target: Cytochrome P450 2C9 (Homo sapiens) (UniProt P11712); experiment: qHTS Assay for Inhibitors and Substrates of Cytochrome P450 2C9 (AID 883); settings: recombinant CYP2C9, luciferin-H luminescence, 60 min; series mostly up to 11.4 µM; note: potency is the fitted concentration of half-maximal effect; nearly all actives have a fitted effect of over 60% in size
Outline: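 10nM CYP2C9 + 100uM Luciferin-H (=KM), 25mM KPO4; cpd 10 min 37C; NADPH regen, 60 min 37C; stop/detect with P450 Glo-Buffer 20 min; luminescence. Norm. to 57uM sulphaphenazole as full inhibition.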

[14] = biological target: Cytochrome P450 3A4 (Homo sapiens) (UniProt P08684); experiment: qHTS Assay for Activators of Cytochrome P450 3A4 (AID 885); settings: recombinant CYP3A4, Luciferin-PPXE luminescence, 60 min; series mostly up to 11.4 µM; note: nearly all actives have a fitted effect of over 65% in size
Outline: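 Human CYP3A4 (20 nM) with Luciferin-PPXE at 25 uM (its KM) in 200 mM KPO4; 10 min compound preincubation, then NADPH regeneration and 60 min reaction at RT. Luciferin read by luminescence; normalized to 57 uM ketoconazole full inhibition.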

[15] = biological target: Cytochrome P450 2C19 (Homo sapiens) (UniProt P33261); experiment: qHTS Assay for Inhibitors and Substrates of Cytochrome P450 2C19 (AID 899); settings: recombinant CYP2C19, luciferin-H EGE luminescence; series mostly up to 11.4 µM; note: potency is the fitted concentration of half-maximal effect; nearly all actives have a fitted effect of over 60% in size
Outline: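 Luminescent read-out of luciferin formed from Luciferin-H EGE (10uM, equal to KM). Enzyme 5nM in 50mM KPO4; compound added, 10 min at 37C, then NADPH regenerating system for 60 min at 37C. Full inhibition defined by 57uM ketoconazole.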

Sequence of Glucocorticoid receptor (Homo sapiens) (P04150 whole entry, looked up, the tested form may be a part): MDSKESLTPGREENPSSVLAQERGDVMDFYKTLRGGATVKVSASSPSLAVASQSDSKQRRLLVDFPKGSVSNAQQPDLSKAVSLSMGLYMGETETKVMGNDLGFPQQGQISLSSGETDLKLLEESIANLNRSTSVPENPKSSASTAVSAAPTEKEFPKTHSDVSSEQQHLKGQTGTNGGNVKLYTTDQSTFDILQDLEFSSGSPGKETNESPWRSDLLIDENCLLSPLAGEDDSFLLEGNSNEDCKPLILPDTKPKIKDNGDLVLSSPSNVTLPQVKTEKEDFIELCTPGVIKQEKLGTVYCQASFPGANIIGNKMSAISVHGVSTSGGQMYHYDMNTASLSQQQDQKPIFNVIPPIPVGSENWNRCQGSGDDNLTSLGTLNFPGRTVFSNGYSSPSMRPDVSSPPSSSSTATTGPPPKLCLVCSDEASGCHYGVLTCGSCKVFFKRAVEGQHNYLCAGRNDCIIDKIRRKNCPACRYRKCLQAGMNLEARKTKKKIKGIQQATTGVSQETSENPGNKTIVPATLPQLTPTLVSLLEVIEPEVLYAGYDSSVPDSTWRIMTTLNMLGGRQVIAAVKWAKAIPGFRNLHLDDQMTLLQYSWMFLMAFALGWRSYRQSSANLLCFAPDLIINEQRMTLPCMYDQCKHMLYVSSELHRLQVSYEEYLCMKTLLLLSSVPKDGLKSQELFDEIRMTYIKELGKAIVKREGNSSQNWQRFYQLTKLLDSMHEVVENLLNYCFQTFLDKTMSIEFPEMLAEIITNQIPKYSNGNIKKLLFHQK
Sequence of 3',5'-cyclic-AMP phosphodiesterase 4B (Homo sapiens) (Q07343 whole entry, looked up): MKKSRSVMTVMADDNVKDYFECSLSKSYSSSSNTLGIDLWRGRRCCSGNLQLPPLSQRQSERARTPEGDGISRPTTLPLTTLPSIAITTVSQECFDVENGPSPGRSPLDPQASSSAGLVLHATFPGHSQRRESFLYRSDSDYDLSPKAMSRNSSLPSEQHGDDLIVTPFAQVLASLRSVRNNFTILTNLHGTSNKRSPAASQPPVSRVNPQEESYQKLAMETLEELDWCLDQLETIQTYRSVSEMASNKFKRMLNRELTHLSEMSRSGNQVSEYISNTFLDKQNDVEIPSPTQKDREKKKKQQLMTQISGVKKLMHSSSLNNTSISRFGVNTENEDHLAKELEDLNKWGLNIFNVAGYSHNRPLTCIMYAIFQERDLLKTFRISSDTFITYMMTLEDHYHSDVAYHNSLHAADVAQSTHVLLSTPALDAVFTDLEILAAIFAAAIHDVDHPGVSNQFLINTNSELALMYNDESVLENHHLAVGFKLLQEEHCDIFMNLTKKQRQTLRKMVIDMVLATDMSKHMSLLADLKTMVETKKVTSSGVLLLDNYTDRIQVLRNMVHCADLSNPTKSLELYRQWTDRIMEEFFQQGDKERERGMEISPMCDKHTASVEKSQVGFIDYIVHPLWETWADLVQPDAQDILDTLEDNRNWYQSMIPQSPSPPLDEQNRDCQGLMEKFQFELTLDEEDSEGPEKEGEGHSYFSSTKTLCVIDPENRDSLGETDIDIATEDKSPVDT
Sequence of Lysosomal acid glucosylceramidase (Homo sapiens) (P04062 whole entry, looked up): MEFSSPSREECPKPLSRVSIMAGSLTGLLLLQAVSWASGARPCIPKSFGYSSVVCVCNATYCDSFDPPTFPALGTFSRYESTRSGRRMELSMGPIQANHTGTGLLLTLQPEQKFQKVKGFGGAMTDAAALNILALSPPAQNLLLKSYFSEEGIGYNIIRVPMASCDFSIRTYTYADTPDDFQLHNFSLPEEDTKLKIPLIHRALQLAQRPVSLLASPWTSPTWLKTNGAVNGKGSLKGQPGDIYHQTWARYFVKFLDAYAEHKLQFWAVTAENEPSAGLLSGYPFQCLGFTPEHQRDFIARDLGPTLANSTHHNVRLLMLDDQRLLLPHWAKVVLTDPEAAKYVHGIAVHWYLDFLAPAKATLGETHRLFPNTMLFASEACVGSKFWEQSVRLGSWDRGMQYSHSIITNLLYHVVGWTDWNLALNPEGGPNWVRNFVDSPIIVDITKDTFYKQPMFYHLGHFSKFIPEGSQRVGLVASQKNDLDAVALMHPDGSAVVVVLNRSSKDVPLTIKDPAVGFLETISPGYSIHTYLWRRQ
Sequence of Cytochrome P450 3A4 (Homo sapiens) (P08684 whole entry, looked up): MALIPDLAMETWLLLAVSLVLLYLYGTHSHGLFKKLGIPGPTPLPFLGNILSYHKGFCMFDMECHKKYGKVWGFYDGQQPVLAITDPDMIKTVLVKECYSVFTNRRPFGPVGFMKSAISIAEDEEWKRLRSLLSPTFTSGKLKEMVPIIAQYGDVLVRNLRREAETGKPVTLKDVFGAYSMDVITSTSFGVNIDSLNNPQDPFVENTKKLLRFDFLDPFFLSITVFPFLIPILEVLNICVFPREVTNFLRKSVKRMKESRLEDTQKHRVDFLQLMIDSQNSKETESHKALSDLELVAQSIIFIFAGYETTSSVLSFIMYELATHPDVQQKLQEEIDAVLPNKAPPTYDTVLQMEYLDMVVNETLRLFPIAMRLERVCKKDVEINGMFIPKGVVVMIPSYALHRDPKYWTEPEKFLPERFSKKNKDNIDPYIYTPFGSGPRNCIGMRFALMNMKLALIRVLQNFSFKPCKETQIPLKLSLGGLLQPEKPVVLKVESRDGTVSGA
Sequence of ATP-dependent 6-phosphofructokinase (Trypanosoma brucei brucei) (O15648 whole entry, looked up): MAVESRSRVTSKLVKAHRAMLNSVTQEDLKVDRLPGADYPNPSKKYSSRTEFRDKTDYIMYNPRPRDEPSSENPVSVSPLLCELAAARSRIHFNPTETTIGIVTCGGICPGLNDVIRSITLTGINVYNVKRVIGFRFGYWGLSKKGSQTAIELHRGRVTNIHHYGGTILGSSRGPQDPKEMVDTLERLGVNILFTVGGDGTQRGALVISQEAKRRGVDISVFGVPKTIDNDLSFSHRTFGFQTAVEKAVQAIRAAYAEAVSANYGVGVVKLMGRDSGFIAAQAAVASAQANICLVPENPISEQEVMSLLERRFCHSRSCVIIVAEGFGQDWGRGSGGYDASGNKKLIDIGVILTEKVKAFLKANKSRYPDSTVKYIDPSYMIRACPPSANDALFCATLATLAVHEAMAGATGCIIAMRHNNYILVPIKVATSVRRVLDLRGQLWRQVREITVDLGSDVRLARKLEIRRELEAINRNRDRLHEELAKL
Sequence of Cytochrome P450 2C19 (Homo sapiens) (P33261 whole entry, looked up): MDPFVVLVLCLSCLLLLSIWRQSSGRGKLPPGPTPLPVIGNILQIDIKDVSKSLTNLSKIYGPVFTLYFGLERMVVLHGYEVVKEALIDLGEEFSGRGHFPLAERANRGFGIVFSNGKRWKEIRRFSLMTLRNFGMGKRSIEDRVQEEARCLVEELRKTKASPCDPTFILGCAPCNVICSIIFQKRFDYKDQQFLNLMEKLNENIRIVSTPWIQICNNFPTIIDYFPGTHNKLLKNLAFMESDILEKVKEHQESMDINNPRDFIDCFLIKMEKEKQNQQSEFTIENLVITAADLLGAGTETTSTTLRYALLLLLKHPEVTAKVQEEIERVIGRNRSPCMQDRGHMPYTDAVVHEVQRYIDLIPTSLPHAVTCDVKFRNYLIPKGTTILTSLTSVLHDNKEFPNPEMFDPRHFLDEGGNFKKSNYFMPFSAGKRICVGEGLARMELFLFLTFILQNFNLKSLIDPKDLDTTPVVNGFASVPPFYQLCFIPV
Sequence of Luciferin 4-monooxygenase (Photinus pyralis) (P08659 whole entry, looked up): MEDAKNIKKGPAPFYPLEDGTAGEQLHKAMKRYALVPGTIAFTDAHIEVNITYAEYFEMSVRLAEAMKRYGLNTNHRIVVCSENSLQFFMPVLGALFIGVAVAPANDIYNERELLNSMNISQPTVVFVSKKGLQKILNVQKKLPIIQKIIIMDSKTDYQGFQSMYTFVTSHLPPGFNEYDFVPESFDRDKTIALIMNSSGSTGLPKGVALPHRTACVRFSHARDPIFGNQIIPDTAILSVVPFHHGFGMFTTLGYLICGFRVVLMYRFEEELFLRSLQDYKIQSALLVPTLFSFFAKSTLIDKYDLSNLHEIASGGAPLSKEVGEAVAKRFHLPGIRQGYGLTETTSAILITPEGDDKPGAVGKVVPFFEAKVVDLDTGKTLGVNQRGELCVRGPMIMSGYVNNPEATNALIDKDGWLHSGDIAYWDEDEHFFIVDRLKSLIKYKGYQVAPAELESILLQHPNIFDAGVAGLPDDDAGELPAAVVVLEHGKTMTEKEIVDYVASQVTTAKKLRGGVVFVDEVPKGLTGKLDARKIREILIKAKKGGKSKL
Sequence of Cytochrome P450 2C9 (Homo sapiens) (P11712 whole entry, looked up): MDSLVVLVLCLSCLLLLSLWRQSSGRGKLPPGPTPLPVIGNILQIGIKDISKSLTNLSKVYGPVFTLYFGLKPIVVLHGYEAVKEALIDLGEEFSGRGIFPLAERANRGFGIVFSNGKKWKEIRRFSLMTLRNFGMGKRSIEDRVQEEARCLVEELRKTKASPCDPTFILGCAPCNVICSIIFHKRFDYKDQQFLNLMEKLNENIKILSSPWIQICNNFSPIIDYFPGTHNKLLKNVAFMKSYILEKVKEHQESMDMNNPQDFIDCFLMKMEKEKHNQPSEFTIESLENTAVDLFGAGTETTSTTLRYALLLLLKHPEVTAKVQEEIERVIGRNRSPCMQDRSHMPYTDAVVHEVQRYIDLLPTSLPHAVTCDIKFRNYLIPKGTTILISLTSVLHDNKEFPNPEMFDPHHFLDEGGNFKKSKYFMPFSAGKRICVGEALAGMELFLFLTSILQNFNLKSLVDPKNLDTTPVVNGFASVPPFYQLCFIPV

CCc1ccc2c(c1)N(C[C@H](C)CN(C)C)c1ccccc1S2
inactive: Potency [1] > 11.4 µM | activity, negative = inhibition [2] 3.53% | Potency [3] > 46 µM | Potency [4] > 9.22 µM | Potency [5] | Potency [6] | outcome [7] | outcome [8] | Potency [9] | outcome [10] | activity, negative = inhibition ([11]; parasite line A) -23.4% | activity, negative = inhibition ([11]; parasite line B) -17.5% | Potency (ATS189) | Potency (CP185) | Potency (CP192) | Potency (CP201) | Potency (CP238) | Potency (CP247) | Potency (CP252) | Potency (CP262) | Potency (CP265) | Potency (CP266) | Potency (CP315) | Potency (CP325) | Potency (CP329) | Potency (DFO2036) | Potency (HB3) | Potency (N140) | Potency (PAD) | Potency (PC15) | Potency (SC27B)
active: Potency (7G8) 10 µM | Potency (DIV14) 8.49 µM | Potency (DIV17) 6.01 µM | Potency (GB4) 7.57 µM | Potency (ICS) 7.94 µM | Potency (P93_24) 7.94 µM | Potency (W2) 7.57 µM

COC(=O)CC[C@@H](C)[C@@H]1CC[C@@H]2[C@@H]3CC[C@H]4C[C@@H](O)CC[C@@]4(C)[C@@H]3CC[C@]21C
inactive: Potency [1] > 11.4 µM | activity, negative = inhibition [2] 23.8% | Potency [3] > 46 µM | Potency [4] > 9.22 µM | Potency [5] | Potency [6]

O=C1/C(=C/c2ccccc2)[C@@H](NC2CCCCC2)c2ccccc21
active: Potency [12] 1 µM | Potency [13] 3.98 µM | Potency [15] 1.26 µM
inactive: Potency [1] > 11.4 µM | Potency [4] > 9.22 µM | Potency [5] | Potency [6] | Potency [14]
